Holding throughout (assay): NCI-60 one-dose screen, 48 h (100 = growth as untreated, 0 = no growth, -100 = all killed)
Details in all cases: 10 µM unless noted

Assay [1] concerns SR leukemia.
Assay [2] relates to RPMI-8226 leukemia.
For assay [3], the system named is OVCAR-5 ovarian.
In assay [4] the test system is OVCAR-4 ovarian.
In assay [5] the test system is SK-OV-3 ovarian.
For assay [6], the system named is IGROV1 ovarian.
For assay [7], the system named is OVCAR-3 ovarian.
Assay [8] deals with HS 578T breast.
Assay [9] has as its system NCI/ADR-RES ovarian.
Assay [10] has as its system OVCAR-8 ovarian.

This is part of a sample that, as a whole, favours compounds with a hit. Of some 83,000 tested, about 20% had one in any assay.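 Treatment: one concentration, 48 hours, 96-well format. Scoring: percent growth, with anything below 10 considered active.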 Values without a mark were called inactive. Active and inactive are the calls of the source.

On to `COc1cc2nc(-c3ccc(Cl)cc3)cc(OCCCN3CCCC3)c2cc1OC`, for which the growth is 14.5% in assay [1]; 20.2% in assay [2]; 52.6% in [3]; 58.2% in [4]; 75.5% in [5]; 34.5% in assay [6]. Besides, the growth in assay [7] is 74.4%; in assay [8], 68.6%; in assay [9], 47.3%.
For the compound `COc1cc(C2=C(c3cn(C)c4ccccc34)COC2=O)cc(OC)c1OC`, the growth in [1] was 8.24% (active); in assay [2], 15.2%; in assay [3], 17.3%; in [4], 21.4%; in assay [5], 28.3%; in assay [6] it was 11.1%. For the same compound, the growth is -13.8% (active) in [7], -6.29% (active) in assay [8] and 13% in assay [9].
With `Cn1nc(CC#N)c2c(=N)n(N)cnc21`, the growth in assay [2] was 117%; in assay [10] it was 104%; in [3], 93.5%; in assay [4], 114%; in [5] it was 99.8%; in assay [6], 103%. Further, the growth in assay [7] is 112%; in [8], 114%; in assay [9] it was 113%.
Consider `COc1ccc(-c2nc(S(=O)(=O)c3ccccc3)c(S(=O)CC(=O)N3CCC(C)CC3)o2)cc1` (stereo not given), for which the growth is -14.6% (active) in assay [2]; 33.9% in assay [10]; 48% in [3]; 28.8% in assay [4]; 92.2% in assay [5]; 25.6% in assay [6]. Also, the growth in [7] was -42.6% (active); in assay [8], 77.7%; in assay [9], 59.7%.
`O=C1Nc2ccccc2/C1=C\c1c(-c2ccccc2)nc2ccccn12`: the growth is 66% in assay [2]; 68.9% in assay [10]; 68.2% in [3]; 78.8% in assay [4]; 30.5% in assay [5]; 46.3% in assay [6]. Besides, the growth in assay [7] is 11.9%; in [8] it was 69.5%; in assay [9], -11.1% (active).
With `O=C1Nc2cc(Cl)ccc2/C1=C\c1c(-c2ccc(F)cc2)nc2ccccn12`, the growth in assay [2] was 45.8%; in [10] it was 34.5%; in assay [3] it was 43.2%; in assay [4] it was -2.19% (active); in assay [5], -26.3% (active); in [6] it was 14%. Further, the growth is -58.3% (active) in assay [7], -4.87% (active) in assay [8] and -27.6% (active) in assay [9].
In the case of `COc1ccc(N2CCN(c3ccc(NC4=C(Cl)C(=O)c5ncccc5C4=O)cc3)CC2)cc1`, the growth was 35.5% in assay [2]; 32.9% in assay [10]; 84.4% in assay [3]; 28.8% in assay [4]; 75.9% in assay [5]; -49.7% (active) in [6]. Also, the growth in [7] was -3.66% (active); in assay [8], 36.3%; in assay [9] it was 83%.
For `CN(CCN(C)c1ccc(C(=N)N)cc1)c1ccc(C(=N)N)cc1`, the growth in assay [2] was 46.8%; in [10] it was 107%; in assay [3], 90.9%; in [4], 98%; in assay [5], 140%; in assay [6] it was 26%. Moreover, the values for the growth in assay [7], in [8] and in [9] were 87.9%, 108% and 104%, respectively.
Take `Cc1c(C)c([N+](=O)[O-])c(C)c([N+](=O)[O-])c1C`: the growth was 102% in assay [2]; 104% in assay [10]; 104% in [3]; 99.5% in assay [4]; 114% in assay [5]; 104% in [6]. The growth was 109% in assay [7], 102% in assay [8] and 108% in assay [9].
On to `CN[C@@H](C)C(=O)N[C@H]1CCS[C@H]2CC(C)(C)[C@@H](C(=O)N[C@H]3c4ccccc4C[C@H]3OCC#CC#CCO[C@@H]3Cc4ccccc4[C@@H]3NC(=O)[C@H]3N4C(=O)[C@@H](NC(=O)[C@H](C)NC)CCS[C@H]4CC3(C)C)N2C1=O`, for which the growth in assay [2] was 71.2%; in assay [10] it was 77.3%; in assay [3], 109%; in assay [4], -33.1% (active); in assay [5], -71.6% (active); in [6], 116%. The growth is 86.2% in assay [7] and 82.2% in assay [8].
Turning to `COc1cc2cc(Oc3cccc(NC(=O)Nc4cc(C(F)(F)F)cc(C(F)(F)F)c4)c3)c(C)nc2cc1OC`, the growth in [2] was 1.15% (active); in assay [10] it was 14.2%; in [3] it was 14.6%; in assay [4], 27.9%; in [5] it was -1.05% (active); in assay [6], 19.8%. Also, the growth in assay [7] was 1.71% (active); in assay [8] it was -10.7% (active); in assay [9] it was 7.03% (active).
Consider `COc1cc2c(cc1OC)C(=O)/C(=C/c1cc(C)c(O)c(C)c1)S2`, for which the growth in assay [2] is 21.6%; in assay [10] it was 37%; in assay [3], 64.7%; in assay [4] it was 84.7%; in assay [5], 52.1%; in assay [6] it was 35.6%. Moreover, the growth in assay [7] was -5.93% (active); in [8] it was 36.8%; in [9], 15.3%.
With `O=C1/C=C/[C@@H](O)[C@@H]2C[C@@H](O)C[C@H]2/C=C/CCC[C@H](CCc2cccc3ccccc23)O1`, the growth was 22% in [2]; 17.7% in assay [10]; 24.6% in [3]; 14.4% in assay [4]; 18.1% in assay [5]; 5.72% (active) in assay [6]. Besides, the values for the growth in assay [7], in assay [8] and in [9] were -48.1% (active), 39.5% and 2.01% (active), respectively.
For `Cc1ncc(C(=O)Nc2ccc(CN3CCN(C)CC3)c(C(F)(F)F)c2)cc1C#Cc1cnc(N)cc1C#N`, the growth was -7.94% (active) in assay [2]; -66.4% (active) in [10]; -94.1% (active) in assay [3]; 30.2% in assay [4]; 20.6% in assay [5]; 5.92% (active) in assay [6]. Further, the values for the growth in assay [7], in assay [8] and in assay [9] were 39.5%, -18.2% (active) and -46.8% (active), respectively.

For the origin of these results see PubChem BioAssay (NCI).
